Results reported in PubChem BioAssay (Tox21).
Records with an inconclusive call do not appear. The source holds several records for some structures; these can differ, active in one and inactive in another. Calls of active or inactive are those of the source. Unless noted, calls follow the shape of the dose curve; as a rule, active = well fitted curve in the direction sought with a large enough effect in the repeat runs; inconclusive = weak or mixed curves; inactive = no such curve, though single readings can be large; an effect the other way counts as inactive or inconclusive.

Key:
[1] = qHTS assay to identify aromatase inhibitors - cell viability counter screen (AID 743084);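 also: cells stimulated with testosterone during compound exposure; nearly all actives have a fitted effect of over 55% in size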
[2] = target: Aryl hydrocarbon receptor (Homo sapiens) (UniProt P35869); test: qHTS assay to identify small molecule that activate the aryl hydrocarbon receptor (AhR) signaling pathway (AID 743085); also: nearly all actives have a fitted effect of over 15% in size; also: potency is read from the fitted curve at half-maximal effect;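 as to activation: HG2L7.5c1 human HepG2 liver cells with stably integrated DRE-driven firefly reporter; series mostly up to about 70 µM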
Summary of the method: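 Stably transfected human liver carcinoma cells (HG2L7.5c1; 20 DRE-firefly luciferase) were incubated 5 h, dosed, and kept 24 h at 37C. Agonism was scored from increased luciferase luminescence.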

[3] = qHTS assay to identify small molecule that activate the aryl hydrocarbon receptor (AhR) signaling pathway - cell viability counter screen (AID 743086);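 also: HepG2 liver cells carrying the AhR DRE luciferase reporter; series mostly up to about 70 µM; nearly all actives have a fitted effect of over 45% in size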
Summary of the method: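 HepG2-AhR-luc (HG2L7.5c1) cells, 4000/well, were preincubated 5 h at 37C, exposed to compound in qHTS format for 24 hr at 37C, then given CellTiter-Fluor for 30 min; viability was read as fluorescence in the reporter wells.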

[4] = target: Peroxisome proliferator-activated receptor gamma (Homo sapiens) (UniProt P37231); test: qHTS assay to identify small molecule agonists of the peroxisome proliferator-activated receptor gamma (PPARg) signaling pathway (AID 743094; active = well fitted activation curve with a large enough effect in the signal ratio in the repeat runs, not every such curve was filed as active; the % refers to the signal ratio)
Summary of the method: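 Stably transfected HEK293H cells (GeneBLAzer PPARg UAS-bla) were incubated with test substances for 17 h at 37C after a 5 h pre-incubation; beta-lactamase activity was then detected by FRET substrate fluorescence.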

[5] = qHTS assay to identify small molecule antagonists of the peroxisome proliferator-activated receptor gamma (PPARg) signaling pathway - cell viability counter screen (AID 743194); also: nearly all actives have a fitted effect of over 55% in size
Summary of the method: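 PPARg-UAS-bla HEK293H cells were plated, rested 5 h at 37 C, then treated with compounds plus rosiglitazone (50 nM final) for 17 h at 37 C; viability was then read by CellTiter-Glo luminescence after 30 min at room temperature.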

[6] = qHTS assay for small molecule agonists of the antioxidant response element (ARE) signaling pathway (AID 743202; active = well fitted activation curve with a large enough effect in the signal ratio in the repeat runs, not every such curve was filed as active; the % refers to the signal ratio; also: potency is read from the fitted curve at half-maximal effect)
Summary of the method: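 Compounds delivered in DMSO to ARE-bla HepG2 cells (2,000 cells/well, pre-incubated 5 h) and left 16 h at 37 C. LiveBLAzer B/G FRET substrate then added for 2 h at RT before fluorescence reading.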

[7] = qHTS assay for small molecule agonists of the antioxidant response element (ARE) signaling pathway - cell viability counter screen (AID 743203; calls by dose curve; also: nearly all actives have a fitted effect of over 55% in size)
Summary of the method: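 Cells (ARE-bla HepG2, 2,000/well) receive DMSO-dissolved compounds after a 5 hrs rest. Plates incubate 16 hrs at 37C/5% CO2. CellTiter-Glo luminescence is then recorded after 30 min at room temperature.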

[8] = qHTS assay for small molecule activators of the heat shock response signaling pathway - cell viability counter screen (AID 743209); also: nearly all actives have a fitted effect of over 50% in size
Summary of the method: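 Quantitative HTS format, Tox21 10K library. HeLa cells carrying an HSE-driven beta-lactamase reporter were treated 5 h at 37 C, then assessed for viability by CellTiter-Glo luminescence.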

[9] = qHTS assay for small molecule activators of the heat shock response signaling pathway (AID 743210; active = well fitted activation curve with a large enough effect in the signal ratio in the repeat runs, with a control signal flat, not every such curve was filed as active; the % refers to the signal ratio;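 also: HeLa cells with beta-lactamase reporter driven by heat shock elements; series mostly up to about 63 µM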)
Summary of the method: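 Reporter gene assay: HeLa cells stably bearing an HSE-bla construct, compound treatment 5 h at 37 C, LiveBLAzer substrate 2.5 h at RT, fluorescence intensity.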

[10] = target: Peroxisome proliferator-activated receptor gamma (Homo sapiens) (UniProt P37231); test: qHTS assay to identify small molecule antagonists of the peroxisome proliferator-activated receptor gamma (PPARg) signaling pathway (AID 743191; calls by dose curve; also: series mostly up to about 63 µM; nearly all actives have a fitted effect of over 30% in size)
Summary of the method: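 GeneBLAzer PPARg UAS-bla HEK293H cells carrying a UAS-driven beta-lactamase reporter were plated at 3000 cells/well, preincubated 5 h at 37C, then given compound for 17 h at 37C; LiveBLAzer B/G FRET substrate was read after 1 h at room temperature.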

Measured: Potency

Chain of Peroxisome proliferator-activated receptor gamma (Homo sapiens) (P37231 whole entry, looked up): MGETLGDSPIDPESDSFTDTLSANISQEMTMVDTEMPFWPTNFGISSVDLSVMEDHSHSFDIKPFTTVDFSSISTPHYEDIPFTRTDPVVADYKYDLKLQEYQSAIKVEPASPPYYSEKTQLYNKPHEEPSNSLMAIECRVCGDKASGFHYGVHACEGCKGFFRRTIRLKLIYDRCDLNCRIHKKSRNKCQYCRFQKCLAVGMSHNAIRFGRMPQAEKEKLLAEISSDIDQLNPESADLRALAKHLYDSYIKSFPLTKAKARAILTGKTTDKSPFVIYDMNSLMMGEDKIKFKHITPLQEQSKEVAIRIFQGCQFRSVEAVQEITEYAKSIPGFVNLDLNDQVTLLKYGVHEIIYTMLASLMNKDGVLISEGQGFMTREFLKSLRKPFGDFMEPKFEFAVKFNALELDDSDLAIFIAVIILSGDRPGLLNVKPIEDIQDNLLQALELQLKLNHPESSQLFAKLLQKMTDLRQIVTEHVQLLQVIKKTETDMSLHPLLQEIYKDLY
Chain of Aryl hydrocarbon receptor (Homo sapiens) (P35869 whole entry, looked up): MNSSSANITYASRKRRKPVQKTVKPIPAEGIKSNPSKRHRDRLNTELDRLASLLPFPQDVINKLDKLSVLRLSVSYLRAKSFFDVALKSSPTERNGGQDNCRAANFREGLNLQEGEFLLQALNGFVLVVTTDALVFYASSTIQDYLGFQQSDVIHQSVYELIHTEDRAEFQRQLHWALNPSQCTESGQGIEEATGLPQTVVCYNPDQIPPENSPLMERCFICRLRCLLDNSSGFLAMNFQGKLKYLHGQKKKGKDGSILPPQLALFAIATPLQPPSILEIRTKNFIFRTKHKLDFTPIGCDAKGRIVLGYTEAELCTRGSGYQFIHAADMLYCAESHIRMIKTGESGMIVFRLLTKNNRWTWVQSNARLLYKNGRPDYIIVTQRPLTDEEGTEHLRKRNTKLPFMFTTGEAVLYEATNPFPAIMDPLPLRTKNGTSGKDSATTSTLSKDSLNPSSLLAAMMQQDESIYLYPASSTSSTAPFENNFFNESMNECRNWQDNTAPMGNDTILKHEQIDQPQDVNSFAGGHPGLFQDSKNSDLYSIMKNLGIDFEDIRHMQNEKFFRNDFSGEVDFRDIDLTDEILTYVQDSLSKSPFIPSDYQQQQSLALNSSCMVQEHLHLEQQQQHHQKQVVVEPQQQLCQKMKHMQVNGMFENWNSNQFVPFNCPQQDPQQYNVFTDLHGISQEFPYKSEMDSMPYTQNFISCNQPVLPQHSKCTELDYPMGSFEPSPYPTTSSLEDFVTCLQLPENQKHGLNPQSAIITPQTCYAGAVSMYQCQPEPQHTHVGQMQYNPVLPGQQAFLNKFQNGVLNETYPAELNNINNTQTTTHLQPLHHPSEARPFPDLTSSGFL

O=C(O)c1ccc(Cl)cc1Cl
inactive: [1] | [2] | [3] | [4] | [5] | [6] | [7] | [8] | [9]

O=C(O)C(=O)Cc1ccccc1
active: [6] 27.3 µM
inactive: [1] | [2] | [3] | [10] | [7] | [8] | [9]

COc1ccc(S(=O)(=O)N2c3ccc(Cl)cc3[C@@](O)(c3ccccc3Cl)[C@H]2C(=O)N2CCC[C@@H]2C(N)=O)cc1OC
inactive: [1] | [2] | [3] | [10] | [5] | [6] | [7] | [9]

CCCCN
inactive: [1] | [2] | [3] | [4] | [5] | [6] | [7] | [8]

NS(=O)(=O)c1ccc(NC(=O)CCC(=O)O)cc1
inactive: [1] | [2] | [3] | [4] | [5] | [6] | [7] | [9]

COC(=O)c1ccccc1C(=O)c1ccc(OCCN2CCCCC2)cc1
inactive: [1] | [2] | [3] | [4] | [5] | [6] | [7] | [8] | [9]

CC[C@H](C)C(=O)O[C@H]1C[C@H](O)C=C2C=C[C@H](C)[C@H](CC[C@@H](O)C[C@@H](O)CC(=O)O)[C@H]21
inactive: [1] | [2] | [3] | [4] | [5] | [7] | [8] | [9]

CCCCCCCCC(=O)Cl
inactive: [1] | [2] | [3] | [4] | [5] | [7] | [8] | [9]

CCCN1C[C@H](CSC)C[C@@H]2c3cccc4[nH]cc(c34)C[C@H]21
inactive: [1] | [2] | [3] | [10] | [5] | [6] | [7] | [9]

CCCCCCCCSCC
inactive: [1] | [2] | [3] | [4] | [5] | [7] | [8]

C=C(C)C(=O)OCCN(CC)CC
inactive: [1] | [2] | [3] | [4] | [5] | [6] | [7] | [9]

CCCCOCCOC(=O)COc1nc(Cl)c(Cl)cc1Cl
inactive: [1] | [2] | [3] | [4] | [5] | [8] | [9]

CC(C)OC(=O)CCCCC(=O)OC(C)C
active: [2] 54.6 µM | [6] 30.7 µM
inactive: [1] | [3] | [4] | [5] | [7] | [9]

CCCCCCN
inactive: [1] | [2] | [3] | [5] | [6] | [7] | [8]

Cc1cc(NC(=O)C2=C(O)c3ccccc3S(=O)(=O)N2C)no1
inactive: [1] | [2] | [3] | [4] | [5] | [6] | [7] | [8] | [9]

N#Cc1ccc(C(=O)O)cc1
inactive: [1] | [2] | [3] | [4] | [5] | [6] | [7] | [8] | [9]

CCCCCCCCCCCCCC
inactive: [1] | [2] | [3] | [4] | [5] | [7] | [9]

C[Si](C)(C)C
inactive: [1] | [2] | [3] | [4] | [6] | [7] | [8] | [9]

CC(C)(C)c1cc(CCC(=O)NN)cc(C(C)(C)C)c1O
inactive: [1] | [2] | [3] | [4] | [5] | [6] | [7] | [8] | [9]

CC(=O)OC(C)OC(=O)C(C)c1ccc(-c2ccccc2)c(F)c1 (configuration not stated)
inactive: [1] | [2] | [3] | [4] | [5] | [6] | [7] | [8] | [9]

CC(=O)NCc1c(I)c(NC(C)=O)c(I)c(C(=O)O)c1I
inactive: [1] | [2] | [3] | [4] | [5] | [6] | [8]

NCCN1CCOCC1
inactive: [1] | [2] | [3] | [5] | [6] | [7] | [8]

COc1ccc(-c2cc(=O)c3c(O)cc(O[C@@H]4O[C@H](CO[C@@H]5O[C@@H](C)[C@H](O)[C@@H](O)[C@H]5O)[C@@H](O)[C@H](O)[C@H]4O)cc3o2)cc1O
inactive: [1] | [3] | [4] | [5] | [8] | [9]
active: [2] 29.8 µM

CC(=O)Nc1cccc(C)c1
inactive: [1] | [2] | [3] | [4] | [5] | [6] | [7] | [8] | [9]

CCCC/C=C\CCCCCCCCCC=O
inactive: [1] | [2] | [3] | [4] | [5] | [8] | [9]

CC1=CCC(C(C)C)=CC1
inactive: [1] | [2] | [3] | [4] | [5] | [6] | [7] | [8]

Nc1cccc(O)c1
inactive: [1] | [3] | [4] | [5] | [6] | [8] | [9]
active: [2] 35.4 µM

BrCCCCCBr
inactive: [1] | [2] | [3] | [4] | [5] | [6] | [8]

Oc1cn2c(n1)Nc1ccc(Cl)c(Cl)c1C2
23.7 µM (active) and inactive: [2]
inactive: [1] | [3] | [4] | [5] | [7] | [8]

O=C1c2cccc3c2[C@H](CCC3)CN1[C@@H]1CN2CCC1CC2
inactive: [1] | [2] | [4] | [5] | [6] | [8]

CC(C(=O)O)c1ccc2c(c1)CC(=O)c1ccccc1S2 (configuration not stated)
inactive: [1] | [2] | [3] | [5] | [6] | [7] | [8] | [9]

CCCCOC(=O)c1ccccc1
inactive: [1] | [3] | [4] | [10] | [5] | [6] | [7] | [8]

N[C@@H](CCC(=O)Nc1ccc([N+](=O)[O-])cc1)C(=O)O
inactive: [1] | [2] | [5] | [6] | [7] | [8] | [9]

CO[C@@H]1[C@@H](OC(N)=O)[C@@H](O)[C@H](Oc2ccc3c(O)c(NC(=O)c4ccc(O)c(CC=C(C)C)c4)c(=O)oc3c2C)OC1(C)C
inactive: [1] | [2] | [3] | [5] | [6] | [8] | [9]

CC(C)NCC(O)COc1cccc2[nH]ccc12 (configuration not stated)
inactive: [1] | [3] | [4] | [5] | [6] | [7] | [8] | [9]

NC(CO)C(=O)NNCc1ccc(O)c(O)c1O (configuration not stated)
inactive: [1] | [3] | [4] | [10] | [5] | [7] | [8] | [9]

OCCC(F)(F)C(F)(F)C(F)(F)C(F)(F)C(F)(F)C(F)(F)C(F)(F)C(F)(F)F
inactive: [1] | [2] | [3] | [5] | [6] | [8] | [9]

O=C(O)c1cc(Br)c(O)c(Br)c1
inactive: [1] | [3] | [4] | [10] | [5] | [6] | [7] | [9]

O=C(O)Cc1cn(-c2ccccc2)nc1-c1ccc(Cl)cc1
inactive: [1] | [2] | [3] | [5] | [7] | [8] | [9]

O=C(/N=N/C(=O)OCc1ccccc1)OCc1ccccc1
inactive: [1] | [3] | [4] | [5] | [6] | [7] | [8]

O=C(NCCN1CCOCC1)c1ccc(Cl)cc1
inactive: [1] | [3] | [4] | [10] | [5] | [6] | [7] | [8] | [9]

Nc1ccc2cc(S(=O)(=O)O)cc(O)c2c1
inactive: [1] | [4] | [10] | [5] | [7] | [8] | [9]
active: [2] 27.1 µM

CCCCNc1ccc(C(=O)OCCN(C)C)cc1
inactive: [1] | [2] | [3] | [5] | [7] | [8] | [9]

CCOc1cc([N+](=O)[O-])c(OCC)cc1N1CCOCC1
inactive: [1] | [2] | [4] | [5] | [6] | [7] | [8] | [9]

CC(C)(C)OC(=O)c1ccc(O)cc1
inactive: [1] | [3] | [4] | [10] | [5]

N[C@@H](CCC(=O)N[C@@H](CS)C(=O)NCC(=O)O)C(=O)O
inactive: [1] | [2] | [3] | [5] | [6] | [7] | [9]

C[C@@H]1O[C@@H](O[C@@H]2[C@@H](O)[C@H](OCCc3ccc(O)c(O)c3)O[C@H](CO[C@@H]3O[C@H](CO)[C@@H](O)[C@H](O)[C@H]3O)[C@H]2OC(=O)/C=C/c2ccc(O)c(O)c2)[C@H](O)[C@H](O)[C@H]1O
inactive: [1] | [3] | [4] | [10] | [5] | [7] | [8] | [9]
